About 79,000 compounds went through this panel and 15% of them were active in at least one assay; those are over-represented in the sample as a whole. Values without a mark were called inactive. The source made the active and inactive calls. Rule as the data show it: active = growth inhibition above about 70%; inactive = the rest.
Experiment: NCI Yeast Anticancer Drug Screen. Data for the bub3 strain (AID 167)
Details: S. cerevisiae bub3 mutant strain, at 5.0 µM (retest, dose inferred, filed as 0.5), active compounds read high
Summary of the method: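 Mutant yeast screening strain plus compound; vehicle-treated cultures serve as the 0% inhibition reference.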

Row | SMILES | growth inhibition
1 | NC1=NC2=C(CCCC2)C(c2cccs2)S1 (stereo unspecified) | 38%
2 | CCC(C)(C)NCCCCCNc1cc(OC)cc2cccnc12 | 6%
3 | C/C(=N\NC(=S)Nc1ccc([N+](=O)[O-])cc1)c1nc2ncccc2[nH]1 | -35%
4 | COC(=O)c1ccc(SCC(=O)c2ccc([N+](=O)[O-])o2)cc1 | -5%
5 | CCCCCCCCCCCC(=O)OCCOP(=O)(OCC)OCC | -1%
6 | COc1cccc2c1S(=O)(=O)C(c1ccccc1)=CC2=O | 58%
7 | CC(C)(C)c1ccc(-n2c3nc(=O)n(-c4ccccc4C(F)(F)F)c(=O)c-3cc3ccccc32)cc1 | 8%
8 | NC(=O)C1C(=O)c2cccc3c2C1(Br)C(Br)CCC3 (stereo unspecified) | 7%
9 | COC(=O)/C(=C/C=C(c1ccccc1)c1ccccc1)N(C(C)=O)C(C)=O | -1%
10 | COc1cc(C2=NCCO2)cc(OC)c1OC | -67%
11 | O=C1c2cccc3cc([N+](=O)[O-])cc(c23)C(=O)N1O | 18%
12 | CCOc1ccccc1C(=O)Oc1cccc(C)c1 | 6%
13 | CCNc1cc(N)[n+](CC)c2n[nH]c(/N=C/c3cc(Cl)cc(Cl)c3O)c12 | 87% (active)
14 | CC(=O)OC1=Cc2ccccc2C(c2ccccc2)c2ccccc21 (stereo unspecified) | 8%
15 | CCOC(=O)c1[nH]c(Br)c(-c2ccc(OC)c(OC)c2)c1Br | -2%
16 | C#C[C@]1(OC(C)=O)CC[C@H]2[C@@H]3CCC4=CC(=O)CC[C@@H]4[C@H]3CC[C@@]21C | 5%
17 | COc1ccc(CC2=CC(=O)C(=O)C=C2C)cc1 | -2%
18 | O=C(O)CCC/C(=N\Nc1ccccc1)C(=O)O | 1%

Row | SMILES | growth inhibition
19 | S=c1[nH]c2ccc(Br)cc2c(=S)n1-c1ccccc1 | -9%
20 | CC1(C)OC2C(COC(c3ccccc3)(c3ccccc3)c3ccccc3)OC(n3cnc4c(N)ncnc43)C2O1 (stereo unspecified) | -2%
21 | O=[N+]([O-])c1cnc(F)c(Br)c1 | 99% (active)
22 | C=C(C#N)C(=O)OCC(CC)CC.C=C(C#N)C(=O)OCC(CC)CC.CS(C)=O.CS(C)=O.Nc1c(N=Nc2ccc(-c3ccc(N=Nc4cc(S(=O)(=O)[O-])c5ccccc5c4N)cc3)cc2)cc(S(=O)(=O)[O-])c2ccccc12.[Pt+2] | 3%
23 | CCCCCCCCCCS(=O)(=O)Nc1ccc(C(=O)NN)cc1 | 48%
24 | COC(=O)c1ccc(C)cc1CC1Cc2cc(C)ccc2C1=O (stereo unspecified) | -34%
25 | CCCCCOCC(=O)OC | 0%
26 | COc1ccc(C2c3cc4c(cc3OC(N3CCOCC3)C2C)OCO4)c(OC)c1 (stereo unspecified) | 7%
27 | COC1/C=C\OC2(C)Oc3c(C)c(O)c4c(c3C2=O)C2=NC(C)(C)N(c3ccccc3)C2=C(NC(=O)/C(C)=C\C=C\C(C)C(O)C(C)C(O)C(C)C(OC(C)=O)C1C)C4=O (stereo unspecified) | -7%
28 | C/C(=C/C(=O)N1c2ccccc2CC1c1c[nH]c2ccccc12)C(=O)O (stereo unspecified) | -4%
29 | CSc1nc(C)c(C(=O)CCN2CCOCC2)s1 | -12%
30 | Cn1c(=S)c2[nH]c(=S)[nH]c2n(C)c1=O | 91% (active)
31 | CC(C)CCC(C)(C)c1cc(O)ccc1O | 79% (active)
32 | CCc1c(-c2ccccc2)c(CN2CCCCC2)c2ccccn12 | -4%
33 | Clc1ccc(CN2COc3c(ccc4cccnc34)C2)c(Cl)c1 | -6%
34 | Cc1[nH]c2ccccc2c1/C=C1/CCCCCCC1=O | -2%
35 | CCOC(=O)c1ccc(NC(=O)O/N=C(/Cl)CC)cc1 | -40%
36 | COC1OC(COC(=O)c2ccccc2)CC1F (stereo unspecified) | 19%
